The source of these data is ChEMBL document CHEMBL3433997, “St. Jude Leishmania screening dataset” (2016).

This experiment addresses Glucose transporter (Leishmania mexicana) (UniProt O61059). Briefly: ST_JUDE_LEISH: Cytotoxicity at 2uM final concentration against transgenic Leishmania Mexicana promastigotes LmGT2 that are glucose transport deficient and complemented with the L. Mexicana glucose transporter 2. Activity is measured by DNA content using SYBR green in vitro. The class given is functional.
What is called inhibition is the drop in the measured response relative to a control, in per cent. Take `CCCCNc1nccc2ccc(-c3ccncc3)cc12`: the inhibition amounted to 4.26%.

Turning to `COc1ccc2c(=NN=Cc3ccccc3Cl)cc(C)[nH]c2c1`, the inhibition is 0.2%.

For the molecule `COc1cc(NC(=O)N2CCc3ccc(OCCN4CCCCC4)cc32)cc(C(F)(F)F)c1`, the inhibition turned out to be 3.59%.

For the molecule `Cn1cnc(CCNC(=O)c2cccc(-c3csc(-c4nc5ccccc5[nH]4)c3)c2)c1`, the inhibition is -0.89%.

Consider `CCOC(=O)CNC(=O)c1cc(=O)c2ccccc2o1`, for which the inhibition amounted to 0.44%.

`Cc1cc(C2CCN(CCCCNC(=O)c3ccc(NC(=O)c4ccc(Cl)cc4)cc3)CC2)c(C)cc1OC(C)C`: the inhibition is -1.68%.

Turning to `Cc1ccc(CN2CCN(c3cc4c(cc3Cl)CCN4C(=O)Cc3ccc(NC(=O)c4ccc(C(F)(F)F)cc4)cc3)CC2)cc1`, the inhibition stood at 1.59%.

`O=C(N[C@@H](CC1CCCCC1)C(=O)NCCN1CCCCC1)c1ccc(O)c(-c2cccc(C(F)(F)F)c2)c1`: the inhibition was -0.49%.

`COc1ccc(Nc2ccnc3cc(Cl)ccc23)cc1OC`: the inhibition came to 7.28%.

On to `CCOc1ccccc1C=CC(=O)Nc1ccc2nc(N3CCN(C)CC3)cc(C)c2c1`, for which the inhibition is 4.24%.

`Cc1cccc(C(=O)Nc2ccnc(N3CCC(N(C)Cc4cccc(O)c4)CC3)c2)c1`: the inhibition was 3.02%.

With `Cc1cccc(NC(=O)Nc2cccc(-c3ccc(-c4nc5cc(C(F)(F)F)ccc5[nH]4)cc3)c2)c1`, the inhibition came to 1.66%.

With `Cc1[nH]c(C)c(-c2ccc(OCCOc3ccc(C(F)(F)F)cn3)cc2)c(=O)c1Br`, the inhibition is -1.93%.

On to `Clc1ccc(CNc2nc(NCCc3c[nH]cn3)nc(NC3CCCCC3)n2)cc1`, for which the inhibition is -0.72%.

On to `Cc1n[nH]c2ccc(-c3ccc4nccc(N5CCC(N)CC5)c4c3)cc12`, for which the inhibition is -3.17%.

On to `NC1=NC(c2ccccc2)N(c2ccc(Cl)c(Cl)c2)C(N)=N1` (stereo not given), for which the inhibition stood at 9.84%.

Take `Cc1cc(Nc2ccc3c(c2)CCC3)n2ncnc2n1`: the inhibition is 0.55%.

For the molecule `COc1cc(NC(=O)c2sc(-c3ccc(Cl)cc3)cc2NC(=O)N2CCCC2)ccc1OCCN1CCCC1`, the inhibition worked out at 1.4%.

As to `CC(C)CCn1c(Sc2ccc([N+](=O)[O-])cc2C(F)(F)F)nnc1-c1ccccc1Cl`, the inhibition amounted to 2.26%.

As to `Fc1cccc(COc2ccc(Nc3ncnc4ccc(C#C[C@H]5CCCN5)cc34)cc2Cl)c1`, the inhibition turned out to be 2.2%.

For `Cc1cc(C2CCN(CCCCNC(=O)c3ccc(-c4ccc(C(F)(F)F)cc4)cc3)CC2)c(C)cc1OCC(N)=O`, the inhibition came to 0.73%.

On to `CCN(CC)CCN(Cc1ccc(-c2ccc(C(F)(F)F)cc2)nc1)C(=O)Cn1c(SCc2ccc(F)cc2)nc(=O)c2sccc21`, for which the inhibition was 1.84%.

As for `CN(c1ccc2c(c1)nc(NCc1ccccc1)n2C)c1ccnc(Nc2ccc(CS(C)(=O)=O)cc2)n1`, the inhibition came out at 3.22%.

As to `Clc1ccc(Nc2nc(Nc3ccc(Cl)c(Cl)c3)nc(Sc3nc4ccccc4[nH]3)n2)cc1Cl`, the inhibition was determined as 7.05%.

As to `Cc1cc(O)c(-c2ccc(Oc3ccc(F)cc3)cc2)c(C)n1`, the inhibition was -3.08%.

With `CC(C)CCNC(=O)C1Cc2c([nH]c3ccc(Br)cc23)C2(CCN(CCc3ccccc3)CC2)N1` (stereo not given), the inhibition was 0.26%.

Take `Cc1cc(N2CCCCC2)nc2ccc(NC(=O)c3cncc(Br)c3)cc12`: the inhibition came out at 6.57%.

In the case of `Cc1cc(Cl)ccc1NC(=O)Nc1ccc2nccc(N3CCN(C)CC3)c2c1`, the inhibition amounted to 5.6%.

In the case of `Oc1ccccc1CN1CCCC(COC(c2ccc(F)cc2)c2ccc(F)cc2)C1` (stereo not given), the inhibition came to 0.55%.

With `Cc1cc(-c2ccc(Cl)cc2)c2c(N)c(C(=O)Nc3ccc(F)cc3)sc2n1`, the inhibition was 0.35%.

`Cc1cc(F)ccc1-c1nc(NCCCN2CCCC2=O)nc2c1ccc(=O)n2-c1c(F)cccc1F`: the inhibition is 11.1%.

As for `CCOC(=O)C1=C(C)N=c2sc(=Cc3ccccc3O)c(=O)n2C1c1ccc(OC)c2ccccc12` (stereo not given), the inhibition is -1.57%.

As for `CC(C)(C)c1ccc(NC(=O)c2cccc(CN3CCCN(Cc4ccc(F)cc4)CC3)c2)cc1`, the inhibition is 1.15%.

Regarding `CCN(CC)c1ccc2nc(N)nc(N)c2c1`, the inhibition came out at 7.56%.

Turning to `COc1ccc2nccc([C@@H](O)CN3CCC(NC(=O)c4cc5ccccc5[nH]4)CC3)c2c1`, the inhibition turned out to be 38.7%.

With `CN1CCN(CCCN(Cc2ccc(-c3cccc(CNCc4ccc5c(c4)OCO5)c3)cc2)C(=O)NC2CCCCC2)CC1`, the inhibition amounted to 0.88%.

As to `CN(C)CCC1CCN(CCS(=O)(=O)c2cccc(Nc3ccc(-c4ccsc4)cn3)c2)CC1`, the inhibition is 1.59%.

Take `O=[N+]([O-])c1cccc(CNCC2CCN(CC3CCCCC3)CC2)c1`: the inhibition is 2.98%.

As for `CC1(C)CC(NC(=O)NC2CCN(Cc3ccccc3)CC2)CC(C)(CNC(=O)NC2CCN(Cc3ccccc3)CC2)C1` (stereo not given), the inhibition was 1.3%.

Turning to `COc1cc2cc(C(=O)Nc3ccccc3)c(N)nc2cc1OC`, the inhibition is 0.18%.
